The target of this test is furin, P09958. As to the kind of experiment: furin cleavage Z-score vs untreated control; higher = more cleavage, active = 3.5 or more, inactive = 1 or less, 8 variable residues between constant flanks. The essentials: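 Purified furin digested bead-held 8-mer peptide–cDNA fusions at 1:10 enzyme:substrate in 0.01 ml of 50 mM HEPES pH 7.5 with CaCl2 and NaCl for 7.5, 15 or 30 min. The cleavage Z-score compares sequencing counts of released DNA with furin-free reactions on a log scale, with lowess adjustment and median absolute deviation scaling.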
Chain of furin, P09958 (P09958 whole entry, the tested form may be a part): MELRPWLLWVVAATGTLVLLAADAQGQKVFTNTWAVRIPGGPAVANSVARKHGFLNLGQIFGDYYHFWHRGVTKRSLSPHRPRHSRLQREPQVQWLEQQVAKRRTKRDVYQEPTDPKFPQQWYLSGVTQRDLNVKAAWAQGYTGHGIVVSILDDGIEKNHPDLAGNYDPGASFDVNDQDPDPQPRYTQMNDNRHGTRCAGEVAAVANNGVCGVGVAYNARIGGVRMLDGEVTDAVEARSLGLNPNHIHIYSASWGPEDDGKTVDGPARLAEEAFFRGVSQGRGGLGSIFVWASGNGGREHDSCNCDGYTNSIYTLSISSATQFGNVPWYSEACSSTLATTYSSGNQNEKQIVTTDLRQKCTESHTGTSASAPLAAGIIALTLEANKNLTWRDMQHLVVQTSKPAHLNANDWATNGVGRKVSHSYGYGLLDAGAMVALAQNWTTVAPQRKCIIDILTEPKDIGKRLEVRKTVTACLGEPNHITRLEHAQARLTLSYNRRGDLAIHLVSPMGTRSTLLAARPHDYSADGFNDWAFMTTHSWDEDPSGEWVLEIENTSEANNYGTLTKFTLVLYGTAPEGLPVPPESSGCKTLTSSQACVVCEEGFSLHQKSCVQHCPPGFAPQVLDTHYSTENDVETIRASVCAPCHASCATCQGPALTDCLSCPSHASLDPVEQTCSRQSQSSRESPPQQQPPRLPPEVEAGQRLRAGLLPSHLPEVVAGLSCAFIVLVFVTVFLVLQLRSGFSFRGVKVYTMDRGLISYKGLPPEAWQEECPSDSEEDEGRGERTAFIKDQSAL

We go through 28 sequences from the supplement of paper PMC3545927.

The other results are listed elsewhere or left out. How many sequences the whole screen found active is unknown.

With CAHSKKKCDEAGNASASA [HC858], the “furin cleavage Z-score” value is, setting by setting: (7.5 min) 0.938 (inactive); (15 min) -0.00521 (inactive); (30 min) -0.176 (inactive).
For CASPPCSAHLAGNASASA [HC2499] the same measures were 1.04, -0.446 (inactive) and 0.95 (inactive).
As for CAYVCCSMSYAGNASASA [HC1989], the “furin cleavage Z-score” value is 0.374 (inactive) (7.5 min), -0.0389 (inactive) (15 min) and 0.11 (inactive) (30 min).
With CAVVSCSMSYAGNASASA [HC2037], the “furin cleavage Z-score” value (7.5 min) is 0.59 (inactive), the “furin cleavage Z-score” value (15 min) is -1.65 (inactive) and the “furin cleavage Z-score” value (30 min) is 0.705 (inactive).
The matching figures for CAPVFRQKRSAGNASASA [FS-620]: 14.1 (active), 12.3 (active) and 9.55 (active).
For CAPVPCHRPSAGNASASA [HC2319], the “furin cleavage Z-score” value (7.5 min) was 0.318 (inactive), the “furin cleavage Z-score” value (15 min) worked out at 1.19 and the “furin cleavage Z-score” value (30 min) was 0.255 (inactive).
Turning to CAPVPRQKRSAGNASASA [FS-1387], the “furin cleavage Z-score” value was 10.9 (active) (7.5 min), 10.8 (active) (15 min) and 8.52 (active) (30 min).
Consider CAGPKDQKRSAGNASASA [FS-1002], for which the “furin cleavage Z-score” value is, setting by setting: (7.5 min) 0.96 (inactive); (15 min) 0.905 (inactive); (30 min) 0.353 (inactive).
The matching figures for CARVYRQKRSAGNASASA [FS-561]: 12.1 (active), 12.4 (active) and 9.77 (active).
CAPVPRQRRPAGNASASA [FS-557]: the “furin cleavage Z-score” value (7.5 min) turned out to be 1.31, the “furin cleavage Z-score” value (15 min) is 0.43 (inactive) and the “furin cleavage Z-score” value (30 min) was -0.0302 (inactive).
For the sequence CAIHRRTPRSAGNASASA [FS-1213], the “furin cleavage Z-score” value is 10.3 (active) (7.5 min), 8.47 (active) (15 min) and 7.15 (active) (30 min).
On to CATTPCSGSLAGNASASA [HC1925], for which the “furin cleavage Z-score” value is, setting by setting: (7.5 min) -0.297 (inactive); (15 min) -1.38 (inactive); (30 min) -1.27 (inactive).
CAMEEPSQHLAGNASASA [HC20]: the “furin cleavage Z-score” value is -0.193 (inactive) (7.5 min), 1.35 (15 min) and 1.68 (30 min).
CAELQRQKRSAGNASASA [FS-762]: the “furin cleavage Z-score” value by setting is: (7.5 min) 10.3 (active); (15 min) 11.5 (active); (30 min) 9.23 (active).
Take CAIHHRQKRSAGNASASA [FS-540]: the “furin cleavage Z-score” value is, setting by setting: (7.5 min) 12 (active); (15 min) 10.4 (active); (30 min) 9.65 (active).
For CASLLKVPYFAGNASASA [HC613], the “furin cleavage Z-score” value runs as follows: (7.5 min) -0.873 (inactive); (15 min) 0.367 (inactive); (30 min) -0.906 (inactive).
CAPARRSVLAAGNASASA [FS-1987]: the “furin cleavage Z-score” value by setting is: (7.5 min) -0.364 (inactive); (15 min) -0.766 (inactive); (30 min) -0.871 (inactive).
As to CAVASRNRRAAGNASASA [FS-147], the “furin cleavage Z-score” value was 13.1 (active) (7.5 min), 12.8 (active) (15 min) and 9.83 (active) (30 min).
In the case of CAPARRNRRAAGNASASA [FS-837], the “furin cleavage Z-score” value runs as follows: (7.5 min) 8.23 (active); (15 min) 9.65 (active); (30 min) 8.04 (active).
In the case of CAPGEINRVAAGNASASA [HC1610], the “furin cleavage Z-score” value by setting is: (7.5 min) 0.342 (inactive); (15 min) 1.78; (30 min) 0.355 (inactive).
For CALTTTQWQVAGNASASA [HC494], the “furin cleavage Z-score” value by setting is: (7.5 min) 0.00411 (inactive); (15 min) -0.467 (inactive); (30 min) 0.941 (inactive).
As for CACEIYGACYAGNASASA [HC1593], the “furin cleavage Z-score” value is -1.5 (inactive) (7.5 min), -1.53 (inactive) (15 min) and -2.18 (inactive) (30 min).
Regarding CAPISYLKGSAGNASASA [HC739], the “furin cleavage Z-score” value (7.5 min) was 0.299 (inactive), the “furin cleavage Z-score” value (15 min) is -0.469 (inactive) and the “furin cleavage Z-score” value (30 min) is -0.42 (inactive).
The matching figures for CAPISRPRRRAGNASASA [FS-1648]: 7.6 (active), 8.41 (active) and 6.07 (active).
The matching figures for CALAARPRRRAGNASASA [FS-815]: 4.52 (active), 6.47 (active) and 5.7 (active).
On to CAGSPRPRRRAGNASASA [FS-436], for which the “furin cleavage Z-score” value (7.5 min) is 7.08 (active), the “furin cleavage Z-score” value (15 min) is 9.3 (active) and the “furin cleavage Z-score” value (30 min) was 7.64 (active).
On to CAEVYTSTWVAGNASASA [HC2189], for which the “furin cleavage Z-score” value by setting is: (7.5 min) 0.0489 (inactive); (15 min) -1.01 (inactive); (30 min) -0.826 (inactive).
On to CAESEVPCHRAGNASASA [HC2457], for which the “furin cleavage Z-score” value (7.5 min) is -0.0892 (inactive), the “furin cleavage Z-score” value (15 min) was 0.0197 (inactive) and the “furin cleavage Z-score” value (30 min) is 0.878 (inactive).
